PubChem BioAssay (NCATS)
Inconclusive results are not listed. Where a call stands in place of a potency, no number is given. The source made the active and inactive calls. Calls follow the shape of the full dose curve.

Assay: Primary qHTS for Vero E6 cytotoxicity: counterscreen for inhibitors of SARS-S pseudo-typed particle cell entry (AID 1479150)
Details: cell viability; series mostly up to 57.1 µM

SMILES | Potency | activity change, negative = cytotoxicity | outcome
CC1CCCC(C)N1C(=S)Nc1cccc(C(F)(F)F)c1 (centres undefined) | inactive | – | –
CN1N=C2CCN(C(=O)[C@H](COCc3ccccc3)NC(=O)C(C)(C)N)C[C@]2(Cc2ccccc2)C1=O | inactive | – | –
OC(c1ccccc1)(c1ccccc1)C12CC[N+](CCOCc3ccccc3)(CC1)CC2 | inactive | – | –
C=CC1(C)CC(=O)C2(O)C(C)(O1)C(OC(C)=O)C(OC(=O)CCN(C)C)C1C(C)(C)CCC(O)C12C (centres undefined) | inactive | – | –
CN[C@@H]1[C@@H](O)[C@@H](O[C@@H]2[C@@H](O)[C@H](OC3O[C@H](CN)[C@@H](O)[C@H](O)[C@H]3O)[C@@H](N)C[C@H]2NC(=O)[C@@H](O)CN)OC[C@]1(C)O (some centres undefined) | inactive | – | –
COc1ccc(CNCC(O)COc2ccc3[nH]c(=O)ccc3c2)cc1OC (centres undefined) | inactive | – | –
C[N+]1(C)CCN(CC(O)(c2ccccc2)C2CCCCC2)CC1 (centres undefined) | inactive | – | –
O=P(O)(O)OC1C(OP(=O)(O)O)C(OP(=O)(O)O)C(OP(=O)(O)O)C(OP(=O)(O)O)C1OP(=O)(O)O (centres undefined) | inactive | – | –
CNCc1cc(-c2ccccc2F)n(S(=O)(=O)c2cccnc2)c1 | inactive | – | –
[Mn].[O]=[Mn][OH].[O]=[Mn][OH] | inactive | – | –
C[C@]12C=CC(=O)C=C1CC[C@@H]1[C@@H]2[C@@H](O)C[C@@]2(C)[C@H]1CC[C@]2(O)C(=O)COP(=O)(O)O | – | -2.88% [at 11.4 µM] (inactive) | –
COc1cc(N)cn[n+]1-c1ccccc1 | inactive | – | –
CC1CCCCN1CCCOC(=O)c1ccccc1 (centres undefined) | inactive | – | –
CCCCCCCCCCCCOC(=O)CS(=O)(=O)O | inactive | – | –
CCCCN(CCCC)C(=S)[S-].CCCCN(CCCC)C(=S)[S-].[Zn+2] | inactive | – | –
CCC(=O)O[C@@H](OP(=O)(CCCCc1ccccc1)CC(=O)N1C[C@H](C2CCCCC2)C[C@H]1C(=O)O)C(C)C (some centres undefined) | – | – | inactive [at 11.4 µM]
O=C(Nc1ccc(O)cc1)c1ccccc1O | inactive | – | –
C=C1c2c(Cl)ccc(O)c2C(O)=C2C(=O)[C@@]3(O)C(O)=C(C(N)=O)C(=O)[C@@H](N(C)C)[C@@H]3[C@@H](O)[C@H]12 | inactive | – | –
Oc1cc(O)cc(O)c1 | inactive | – | –
CC(OC(=O)NCC1(CC(=O)O)CCCCC1)OC(=O)C(C)C (centres undefined) | inactive | – | –

SMILES | Potency | activity change, negative = cytotoxicity | outcome
O=C(O)C(O)C(O)C(=O)O (centres undefined) | inactive | – | –
NC(N)=NCC1COC2(CCCCC2)O1 (centres undefined) | inactive | – | –
COC(=O)[C@@H](N)CS | inactive | – | –
CC1(C)C[C@H]1C(=O)N/C(=C\CCCCSC[C@@H](N)C(=O)O)C(=O)O | inactive | – | –
CCCCCCCCCCCCCCCC(=O)OCC(O)C1OC(=O)C(O)=C1O (centres undefined) | inactive | – | –
Cc1c(C)c2c(c(C)c1OC(=O)CCC(=O)O)CC[C@@](C)(CCC[C@H](C)CCC[C@H](C)CCCC(C)C)O2 | inactive | – | –
COc1nc2ccc(Br)cc2cc1[C@@H](c1ccccc1)[C@@](O)(CCN(C)C)c1cccc2ccccc12 | inactive | – | –
CCOc1nc2cccc(C(=O)O)c2n1Cc1ccc(-c2ccccc2-c2noc(=O)[nH]2)cc1 | inactive | – | –
CC[C@H]1OC(=O)C[C@@H](O)[C@H](C)[C@@H](O[C@@H]2O[C@H](C)[C@@H](O)[C@H](N(C)C)[C@H]2O)[C@@H](CCN2C[C@H](C)C[C@H](C)C2)C[C@@H](C)C(=O)/C=C/C(C)=C/[C@@H]1CO[C@@H]1O[C@H](C)[C@@H](O)[C@@H](OC)[C@H]1OC | inactive | – | –
O=C(O)[C@H]1OC(O)[C@H](O)[C@@H](O)[C@@H]1O (some centres undefined) | inactive | – | –
CCCCC(O)c1ccccc1 (centres undefined) | inactive | – | –
CC(C)(C)C(=O)OCOC(=O)[C@@H]1N2C(=O)[C@@H](N=CN3CCCCCC3)[C@H]2SC1(C)C | inactive | – | –
NC(=O)C1(N2CCCCC2)CCN(CCCN2c3ccccc3CCc3ccccc32)CC1 | inactive | – | –
C[N+](C)(C)CC(O)CC(=O)O (centres undefined) | inactive | – | –
N[C@H](Cc1cnc[nH]1)C(=O)O | inactive | – | –
CC(C)(C)NC(=O)N[C@H](C(=O)N1C[C@H]2[C@@H]([C@H]1C(=O)NC(CC1CCC1)C(=O)C(N)=O)C2(C)C)C(C)(C)C (some centres undefined) | inactive | – | –
CN1c2c(nc(N)[nH]c2=O)NC[C@@H]1CNc1ccc(C(=O)N[C@@H](CCC(=O)O)C(=O)O)cc1 | – | – | inactive [at 5.34 µM]
Cc1cccc(C)c1N(CCCc1cccnc1)C(=O)C(C)N (centres undefined) | inactive | – | –
O=P(O)(O)OC(CO)CO | inactive | – | –
